# Hit rate of the full screen: of about 69,000 compounds, about 1,000 (1.4%) showed an effect of 50% or more. Only a selection was taken, and strong results are over-represented in it overall.
# System: Leishmania donovani
# Test: Leishmania intramacrophage assay
# Format: functional, organism-based
# Design: scale not given: in the data most compounds retested in dose-response had high values
structure (smiles),measurement,setting,value
NC(=O)c1cccc2nc([C@H]3CCN(Cc4ccccn4)C3)[nH]c12,Percent Effect,"30.3 µM, […]",53.25%
Cc1ccc(CN2CC[C@H](c3nc4cccc(C(N)=O)c4[nH]3)C2)cc1,Percent Effect,"30.3 µM, […]",-18.93%
NC(=O)c1cccc2nc([C@H]3CCN(Cc4ccccc4F)C3)[nH]c12,Percent Effect,"30.3 µM, […]",22.02%
c1ccc(C(CC2CN(Cc3c[nH]cn3)CCO2)c2ccccc2)cc1 (configuration not stated),Percent Effect,"30.3 µM, […]",20.85%
CN(C)S(=O)(=O)N(C)C(c1cccc(F)c1)c1ccccn1 (configuration not stated),Percent Effect,30 µM,24.26%
Clc1ccc(N2CCC(C3CCN(Cc4cccnc4)CC3)C2)nc1 (configuration not stated),Percent Effect,"30.3 µM, […]",-2.762%
Clc1ccc(CN2CCC(C3CCN(Cc4cccnc4)CC3)C2)cc1 (configuration not stated),Percent Effect,"30.3 µM, […]",51.57%
Clc1cccnc1N1CCC(C2CCN(Cc3cccnc3)CC2)C1 (configuration not stated),Percent Effect,"30.3 µM, […]",-17.23%
Cc1ncsc1C(=O)N(C)Cc1ccncc1,Percent Effect,"30 µM, 30.03 µM",-5.146%
Cc1ncsc1CN(Cc1ccccc1)Cc1ncc[nH]1,Percent Effect,"30.3 µM, […]",-37.36%
Cc1ncsc1CN(Cc1ccccc1)Cc1ccncc1,Percent Effect,"30.3 µM, […]",55.73%
Cc1noc(C2CCN(CC(=O)N3CCNC(=O)C3)CC2)n1,Percent Effect,"30.3 µM, […]",-15.33%
O=C(O)C1(Cc2cccc(Cl)c2)CCCN(c2ncnc3[nH]ccc23)C1 (configuration not stated),Percent Effect,"30.3 µM, […]",20.11%
CCCSc1nn(CCCN(C)C)c2nc3sc(C)c(CC)c3c(=O)n12,Percent Effect,"30.3 µM, […]",-2.726%
O=C(c1ccoc1)N1Cc2cnn(CC3CC3)c2C(COCC2CC2)C1 (configuration not stated),Percent Effect,"30.3 µM, […]",-14.05%
CC(C)C(=O)N1CCC(c2c(C(N)=O)sc3ccccc23)C1 (configuration not stated),Percent Effect,"30.3 µM, […]",2.33%
CS(=O)(=O)CCCN1CCN(C(C#N)c2ccccc2)CC1 (configuration not stated),Percent Effect,"30.3 µM, […]",16.78%
CC(C)S(=O)(=O)CCN1CCN(C(C#N)c2ccccc2)CC1 (configuration not stated),Percent Effect,"30.3 µM, […]",27.38%
CCCS(=O)(=O)CCN1CCN(C(C#N)c2ccccc2)CC1 (configuration not stated),Percent Effect,"30.3 µM, […]",50.86%
CC(C)c1nc(C2CCCN(C(=O)CCc3cscn3)C2)no1 (configuration not stated),Percent Effect,30 µM,12.46%
Cc1oncc1C(=O)NCC1(O)CCc2ccccc2C1 (configuration not stated),Percent Effect,"30.3 µM, […]",25.53%
Cc1nn(C)c(Cl)c1CNCc1cccnc1N1CCN(C)CC1.Cl,Percent Effect,"30 µM, 30.03 µM",52.88%
Cc1nn(C)c(Cl)c1CNCc1cccnc1N1CCOCC1.Cl,Percent Effect,"30 µM, 30.03 µM",2.073%
Cc1nn(C)c(Cl)c1CNCc1cccnc1N1CCCCC1.Cl,Percent Effect,"30.3 µM, […]",-11.04%
Cc1ccc(C)c(S(=O)(=O)CCNC2CCc3ncnn3C2)c1 (configuration not stated),Percent Effect,30 µM,28.38%
CCc1ncc(CN[C@@H]2CCCN(C(C)=O)[C@H]2c2ccc(C)s2)cn1.Cl,Percent Effect,"30.3 µM, […]",12.48%
CC(C)c1nc(-c2cc(C(=O)NCCCO)c3ccccn23)cs1,Percent Effect,"30.3 µM, […]",30%
CC(C)c1nc(-c2cc(C(=O)N3CCN(C)CC3)c3ccccn23)cs1.O=C(O)C(F)(F)F,Percent Effect,"30.3 µM, […]",16.88%
Cc1nc(-c2cc(C(=O)NCCN3CCOCC3)c3ccccn23)cs1.O=C(O)C(F)(F)F,Percent Effect,"30.3 µM, […]",-52.36%
CC(C)c1nc(-c2cc(C(=O)O)c3ccccn23)cs1,Percent Effect,"30.3 µM, […]",-0.8279%
CC(C)c1nc(-c2cc(C(=O)NCCN(C)C)c3ccccn23)cs1.O=C(O)C(F)(F)F,Percent Effect,"30.3 µM, […]",74.71%
Cc1cnc(CNc2ccc(C(=O)NCc3ccco3)cc2C)o1,Percent Effect,"30.3 µM, […]",-20.82%
O=C(O)C(F)(F)F.c1cc(CNCC2Cn3nncc3CO2)co1 (configuration not stated),Percent Effect,"30.3 µM, […]",20.1%
CCCn1nnnc1COC(=O)C1COc2ccc(Cl)cc2C1 (configuration not stated),Percent Effect,"30.3 µM, […]",-4.057%
O=C(NCC1(c2cccc(F)c2)CC1)N1CCC2(CCOC2)C1 (configuration not stated),Percent Effect,"30.3 µM, […]",-5.939%
CC1(C)OC(=O)N(CC(=O)N2CCC(c3ccccc3Cl)C2)C1=O (configuration not stated),Percent Effect,"30.3 µM, […]",16.86%
CC(=O)N1CCC(Cc2cnc(C(=O)N3CCCC3)cn2)C1 (configuration not stated),Percent Effect,"30.3 µM, […]",-5.476%
CCOCc1ccccc1CNc1ccc2nncn2n1,Percent Effect,"30.3 µM, […]",18.04%
CCn1ncc(CNc2[nH]cnc3nncc2-3)c1C,Percent Effect,"30.3 µM, […]",46.44%
CCn1ncc(Nc2[nH]cnc3nc(C)nc2-3)c1C,Percent Effect,"30.3 µM, […]",-7.482%
CCn1ncc(Nc2[nH]cnc3nncc2-3)c1C,Percent Effect,"30.3 µM, […]",61.85%
N#Cc1c(F)cccc1N1CCCC(C(=O)Nc2nccs2)C1 (configuration not stated),Percent Effect,"30.3 µM, […]",38.57%
CN(c1ccc(CNC(=O)c2c[nH]c(=O)c(Cl)c2)cc1)C1CCCCC1,Percent Effect,"30.3 µM, […]",30.08%
Cc1ccc(C(=O)NCc2ccc(N(C)C)cc2)cn1,Percent Effect,"30.3 µM, […]",1.485%
CN(c1ccc(CNC(=O)c2ccc(O)nc2)cc1)C1CCCCC1,Percent Effect,"30.3 µM, […]",57.37%
CNC(=O)c1cc(C)n(-c2ccccc2)n1,Percent Effect,"30.3 µM, […]",21.3%
Cc1cnc(CN(C)C2CCN(Cc3nc4ccccc4o3)C2)o1 (configuration not stated),Percent Effect,30 µM,8.725%
CC(=O)N(Cc1ncc(C)o1)C1CCN(Cc2cccc(C#N)c2)C1 (configuration not stated),Percent Effect,"30 µM, 30.03 µM",6.646%
CC(=O)N(Cc1ncc(C)o1)C1CCN(Cc2ccncc2Cl)C1 (configuration not stated),Percent Effect,"30 µM, 30.03 µM",31.13%
Cc1nnc(CN(C)C2CCN(Cc3nc4ccccc4n3C)C2)o1 (configuration not stated),Percent Effect,30 µM,31.75%
Cc1cnc(CN(C)C2CCN(Cc3nc4ccccc4n3C)C2)o1 (configuration not stated),Percent Effect,"30 µM, 30.03 µM",57.21%
O=C(c1ccccc1O)N1CCn2c(nnc2C(F)(F)F)C1,Percent Effect,"30.3 µM, […]",-5.557%

# Source: ChEMBL document CHEMBL3988442, “University of Dundee, Small-Polar-MMV Screening Library” (2021)
